In the library only some 2.6% were active in any assay of this set; here they are far more common.
PAFAH2 FP inh – PAFAH2 enzyme inhibitors, primary screen, biochemical, fluorescence polarization, human; recombinant PAFAH2, FP-rhodamine activity probe; inhibition, % at 3.39 µM; Platelet-activating factor acetylhydrolase 2, cytoplasmic (Homo sapiens), Q99487; actives 0.99% (n = 340,000); AID 492956, 2010;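 active = inhibition above the mean over all tested compounds plus 3 SD, cut at about 30% in these data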;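 also: inhibitors block probe labeling of enzyme so polarization drops; 0% = enzyme with DMSO and 100% = wells lacking PAFAH2 protein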
PAFAH1B2 inh – PAFAH1B2 enzyme inhibitors, primary screen, biochemical, fluorescence polarization, human | actives 1.2% (n = 340,000) | Platelet-activating factor acetylhydrolase IB subunit alpha2 (Homo sapiens), P68402 | AID 492953, 2010 | inhibition, % at 3.39 µM | recombinant PAFAH1B2, FP-rhodamine activity probe;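 active = inhibition above the mean of all tested compounds plus 3 SD, cut at about 24% in these data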;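 also: 0% = enzyme with DMSO and 100% = wells lacking PAFAH1B2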
PKA-R2B act – activators of PKA-R2B holoenzyme, primary screen, biochemical, fluorescence polarization, Cy5-IP20, human. activation, % at 11.4 µM. actives 0.079% (n = 340,000). cAMP-dependent protein kinase catalytic subunit beta (Homo sapiens) + cAMP-dependent …. PKA-R2B holoenzyme dissociation; R2B truncated from residue 108, S112A mutant; 0% DMSO only, 100% 113 µM cGMP;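 active = activation above a cutoff set at the mean over all compounds plus 3 SD, cut at about 18% in these data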;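 also: higher means more holoenzyme dissociation and a rise in polarization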
Target sequence (P31323 whole entry, looked up, other chains not shown, the tested form may be a part): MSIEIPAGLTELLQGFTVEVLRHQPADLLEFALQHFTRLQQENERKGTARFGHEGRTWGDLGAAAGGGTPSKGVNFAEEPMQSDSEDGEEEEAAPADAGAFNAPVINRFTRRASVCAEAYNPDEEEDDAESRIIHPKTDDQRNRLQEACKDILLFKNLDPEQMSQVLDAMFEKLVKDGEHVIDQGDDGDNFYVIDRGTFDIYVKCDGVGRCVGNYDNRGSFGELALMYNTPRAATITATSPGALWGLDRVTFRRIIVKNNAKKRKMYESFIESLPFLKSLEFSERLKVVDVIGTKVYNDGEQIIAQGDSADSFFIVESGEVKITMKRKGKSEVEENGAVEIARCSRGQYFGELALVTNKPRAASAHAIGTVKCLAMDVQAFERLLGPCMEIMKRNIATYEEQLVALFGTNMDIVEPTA
PKA-R1A activ – activators of PKA-R1A holoenzyme, primary screen, biochemical, fluorescence polarization, Cy5-IP20, bovine R1A, mouse PKAc; AID 504707, 2011; cAMP-dependent protein kinase type I-alpha regulatory subunit (Bos taurus) + …; activation, % at 11.4 µM; PKA-R1A dissociation; scaled: DMSO 0%, 113 µM cGMP 100%; actives 0.083% (n = 340,000);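 active = percent activation above the mean of all tested compounds plus 3 SD, cut at about 19% in these data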;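 also: higher means more PKAc released from R1A so a rise in polarization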
PAFAH1B3 inh – PAFAH1B3 enzyme inhibitors, primary screen, biochemical, fluorescence polarization, human; actives 0.28% (n = 340,000); Platelet-activating factor acetylhydrolase IB subunit alpha1 (Homo sapiens), Q15102; inhibition, % at 3.39 µM; recombinant PAFAH1B3, FP-rhodamine probe;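 active = inhibition above the screen-wide average of all tested compounds plus 3 SD, cut at about 25% in these data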;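 also: 0% = enzyme with DMSO only and 100% = wells lacking PAFAH1B3 protein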
pPAFAH inh – pPAFAH enzyme inhibitors, primary screen, biochemical, fluorescence polarization, human. actives 1.5% (n = 330,000). AID 463082, 2010. Platelet-activating factor acetylhydrolase (Homo sapiens), Q13093. recombinant pPAFAH, FP-rhodamine probe fluorescence polarization. inhibition, % at 3.39 µM;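 active = inhibition above the mean inhibition across the screen plus 3 SD, cut at about 25% in these data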;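 also: inhibitors block binding of the rhodamine activity-based probe so polarization drops; 0% = enzyme with DMSO and 100% = wells lacking pPAFAH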
* = called active by the depositor; nt = no result shown.

SMILES	PAFAH2 FP inh	PAFAH1B2 inh	PKA-R2B act	PKA-R1A activ	PAFAH1B3 inh	pPAFAH inh
CCn1c2ccccc2c2cc(NC(=O)c3ccccc3-c3ccccc3C(=O)O)ccc21	8.8	12.5	8.1	-0.3	9.8	33.3*
O=C(Nc1ccccc1Cl)Oc1ccc(-c2ccccc2)cc1	-0.9	60.4*	-14.8	-8.4	6.7	5.8
O=C(CCCCCl)Nc1c2c(nc3ccccc13)CCC2	-6.9	-4.3	-1.3	1.0	-0.2	4.0
CCCC[C@@H]1CCCO[C@@](C(=O)NCc2ccccn2)(C(F)(F)F)C1	-1.0	0.5	-0.9	-8.9	-3.9	1.7
O=C1N[C@@H](Cc2ccccc2)COC(=O)[C@@H](Cc2ccc(F)cc2)C/C=C\C[C@@H]1CC(=O)N(CCO)Cc1ccccc1	1.4	41.4*	-8.4	-9.2	-1.7	8.7
CCCCCCCCCCS(=O)(=O)N/N=C/c1ccc([N+](=O)[O-])cc1	2.2	30.4*	2.4	1.7	7.5	10.3
Nc1ncnc2c1C1(CCCCC1)Cc1ccccc1-2	3.2	19.7	-1.8	0.9	5.4	4.7
Cc1csc(Nc2ccc(C(=O)O)cc2)n1	-1.8	-1.6	-5.3	-19.4	-2.0	-2.5
O=C(COC(=O)CCC1CCCCC1)Nc1ccc(OC(F)F)cc1	11.2	3.3	-10.3	-10.3	-5.0	26.1*
Cc1cc([N+](=O)[O-])cc2c1NC(c1ccccn1)C1CC=CC21 (stereo not drawn)	7.4	4.7	-12.5	-5.3	-2.4	13.5
O=C(NC(Nc1nc2ccc([N+](=O)[O-])cc2s1)(C(F)(F)F)C(F)(F)F)c1ccccc1Cl	1.8	-4.6	-4.2	-0.9	-3.3	33.0*
Cc1c2cc(O)c(=O)cc-2oc2cc(O)c(O)cc12	96.4*	85.2*	10.5	-8.6	88.8*	77.6*
CC1=C(/C=C/C(C)=C/C=C/C(C)=C\C(=O)O)C(C)(C)CCC1	4.1	8.7	-1.5	-0.7	-0.2	27.6*
Cc1ccc2nc(CSc3nc(C)cc(C)c3C#N)[nH]c2c1	-3.1	4.9	11.6	2.9	3.9	26.4*
COc1ccc(COC(=O)c2cccc(S(=O)(=O)N3CCN(C(C)=O)CC3)c2)cc1F	5.9	-0.1	-14.4	-3.7	0.4	5.8
C=CCNC(=O)COc1coc(CN2CCN(C(=O)c3ccco3)CC2)cc1=O	-5.0	1.0	-4.7	-12.7	1.2	15.8
CC(C)=C1C(=O)NN(c2cccc(Cl)c2)C1=O	8.6	8.5	-7.7	3.3	6.5	23.0
CCn1c2ccccc2c2cc(/C=N/NC(=O)c3ccccc3)ccc21	-13.8	1.3	-6.0	0.7	-8.3	1.9
O=C1C=CC(=O)c2c(O)c(N3CCN(CCOCCO)CC3)c(Br)c(O)c21	58.5*	43.8*	0.7	-1.8	62.1*	nt
O=C(CC1CCCC1)N1CCN(S(=O)(=O)c2cccc(F)c2)CC1	3.2	-4.0	-5.6	8.2	6.8	nt
Oc1ccc(Br)cc1/C=N/n1c(COc2ccccc2)n[nH]c1=S	9.9	27.6*	2.0	0.3	-0.4	nt
Cc1ccccc1S(=O)(=O)N(C)C[C@@H]1OCc2cnnn2CCCC(=O)N([C@@H](C)CO)C[C@H]1C	nt	nt	-3.0	-13.1	nt	nt
Cc1cc(NS(=O)(=O)c2ccc(NC(=O)c3ccc([N+](=O)[O-])cc3)cc2)nc(C)n1	nt	nt	-2.2	-2.6	nt	nt
CCCCn1c(N)c(N(CC(C)C)C(=O)CN2C(=O)c3ccccc3C2=O)c(=O)[nH]c1=O	-0.7	0.2	-2.5	2.7	7.3	4.2
